In ChEMBL document CHEMBL1961873, “Compounds: GSK PKIS; Assays: Nanosyn kinase panel” (2012):

Legend:
[1] = target: Mitogen-activated protein kinase kinase kinase kinase 4 (Homo sapiens) (UniProt O95819); conditions: at 1 µM;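 also: reported figure is an averaged inhibition value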
[2] = target: Dual specificity mitogen-activated protein kinase kinase 1 (Homo sapiens) (UniProt Q02750); conditions: at 0.1 µM
[3] = target: Dual specificity mitogen-activated protein kinase kinase 1 (Homo sapiens) (UniProt Q02750); conditions: at 1 µM
[4] = target: Misshapen-like kinase 1 (Homo sapiens) (UniProt Q8N4C8); conditions: at 0.1 µM
[5] = target: Misshapen-like kinase 1 (Homo sapiens) (UniProt Q8N4C8); conditions: at 1 µM
[6] = target: T1, Serine/threonine-protein kinase 4 (Homo sapiens) (UniProt Q13043); conditions: at 0.1 µM
T1 sequence (whole entry): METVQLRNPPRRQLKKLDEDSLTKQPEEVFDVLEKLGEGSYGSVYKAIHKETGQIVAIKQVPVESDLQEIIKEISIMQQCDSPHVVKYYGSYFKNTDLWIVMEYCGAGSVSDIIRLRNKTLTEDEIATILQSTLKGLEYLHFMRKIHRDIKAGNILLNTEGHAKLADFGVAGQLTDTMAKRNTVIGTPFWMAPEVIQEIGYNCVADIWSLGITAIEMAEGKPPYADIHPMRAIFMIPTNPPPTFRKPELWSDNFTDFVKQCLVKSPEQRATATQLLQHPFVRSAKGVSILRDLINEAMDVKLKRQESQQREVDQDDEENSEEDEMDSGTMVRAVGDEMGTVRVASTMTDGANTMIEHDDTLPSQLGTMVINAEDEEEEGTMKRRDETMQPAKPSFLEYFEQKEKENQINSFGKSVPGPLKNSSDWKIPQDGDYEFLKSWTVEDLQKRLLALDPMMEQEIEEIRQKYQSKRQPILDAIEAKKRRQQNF

[7] = target: T1, Serine/threonine-protein kinase 4 (Homo sapiens); conditions: at 1 µM
[8] = target: T2, Serine/threonine-protein kinase 3 (Homo sapiens) (UniProt Q13188); conditions: at 0.1 µM
T2 sequence (whole entry): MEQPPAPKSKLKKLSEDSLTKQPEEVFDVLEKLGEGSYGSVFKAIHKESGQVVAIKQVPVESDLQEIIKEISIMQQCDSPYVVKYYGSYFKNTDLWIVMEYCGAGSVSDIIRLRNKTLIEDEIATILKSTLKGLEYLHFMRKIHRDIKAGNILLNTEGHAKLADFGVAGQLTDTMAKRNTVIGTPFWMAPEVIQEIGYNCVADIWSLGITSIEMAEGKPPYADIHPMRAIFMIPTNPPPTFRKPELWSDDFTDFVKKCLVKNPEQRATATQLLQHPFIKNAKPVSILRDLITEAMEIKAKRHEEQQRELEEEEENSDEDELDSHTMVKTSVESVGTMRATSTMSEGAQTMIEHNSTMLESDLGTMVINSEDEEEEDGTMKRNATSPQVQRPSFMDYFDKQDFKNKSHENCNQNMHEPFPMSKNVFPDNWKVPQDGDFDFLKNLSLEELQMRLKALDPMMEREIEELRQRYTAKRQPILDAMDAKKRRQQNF

[9] = target: T2, Serine/threonine-protein kinase 3 (Homo sapiens); conditions: at 1 µM
[10] = target: Serine/threonine-protein kinase 26 (Homo sapiens) (UniProt Q9P289); conditions: at 0.1 µM
Serine/threonine-protein kinase 26 (Homo sapiens), sequence (Q9P289 2-416 limits assumed): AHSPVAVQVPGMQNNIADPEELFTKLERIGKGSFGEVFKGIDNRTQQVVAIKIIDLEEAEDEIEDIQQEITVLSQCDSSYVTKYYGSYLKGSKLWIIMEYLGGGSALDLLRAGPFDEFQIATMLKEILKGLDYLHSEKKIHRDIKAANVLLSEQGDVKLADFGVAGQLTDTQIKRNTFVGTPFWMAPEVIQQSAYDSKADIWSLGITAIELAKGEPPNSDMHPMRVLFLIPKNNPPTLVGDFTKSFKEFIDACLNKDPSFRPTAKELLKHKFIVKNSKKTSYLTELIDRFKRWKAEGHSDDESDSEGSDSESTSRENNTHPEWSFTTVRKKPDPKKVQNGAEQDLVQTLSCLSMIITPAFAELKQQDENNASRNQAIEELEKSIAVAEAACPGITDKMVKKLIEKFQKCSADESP

Dual specificity mitogen-activated protein kinase kinase 1 (Homo sapiens), sequence (Q02750 whole entry): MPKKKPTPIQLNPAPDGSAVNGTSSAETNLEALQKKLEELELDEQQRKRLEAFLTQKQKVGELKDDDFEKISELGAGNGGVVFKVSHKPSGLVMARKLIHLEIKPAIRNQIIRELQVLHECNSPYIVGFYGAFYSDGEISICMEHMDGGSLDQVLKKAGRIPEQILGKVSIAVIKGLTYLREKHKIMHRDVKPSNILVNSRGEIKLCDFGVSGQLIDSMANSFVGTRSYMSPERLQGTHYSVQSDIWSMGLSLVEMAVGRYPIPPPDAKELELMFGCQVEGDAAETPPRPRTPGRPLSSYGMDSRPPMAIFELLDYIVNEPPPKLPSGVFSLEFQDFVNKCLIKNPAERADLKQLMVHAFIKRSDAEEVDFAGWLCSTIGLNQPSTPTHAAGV
Mitogen-activated protein kinase kinase kinase kinase 4 (Homo sapiens), sequence (O95819 2-1239 limits assumed): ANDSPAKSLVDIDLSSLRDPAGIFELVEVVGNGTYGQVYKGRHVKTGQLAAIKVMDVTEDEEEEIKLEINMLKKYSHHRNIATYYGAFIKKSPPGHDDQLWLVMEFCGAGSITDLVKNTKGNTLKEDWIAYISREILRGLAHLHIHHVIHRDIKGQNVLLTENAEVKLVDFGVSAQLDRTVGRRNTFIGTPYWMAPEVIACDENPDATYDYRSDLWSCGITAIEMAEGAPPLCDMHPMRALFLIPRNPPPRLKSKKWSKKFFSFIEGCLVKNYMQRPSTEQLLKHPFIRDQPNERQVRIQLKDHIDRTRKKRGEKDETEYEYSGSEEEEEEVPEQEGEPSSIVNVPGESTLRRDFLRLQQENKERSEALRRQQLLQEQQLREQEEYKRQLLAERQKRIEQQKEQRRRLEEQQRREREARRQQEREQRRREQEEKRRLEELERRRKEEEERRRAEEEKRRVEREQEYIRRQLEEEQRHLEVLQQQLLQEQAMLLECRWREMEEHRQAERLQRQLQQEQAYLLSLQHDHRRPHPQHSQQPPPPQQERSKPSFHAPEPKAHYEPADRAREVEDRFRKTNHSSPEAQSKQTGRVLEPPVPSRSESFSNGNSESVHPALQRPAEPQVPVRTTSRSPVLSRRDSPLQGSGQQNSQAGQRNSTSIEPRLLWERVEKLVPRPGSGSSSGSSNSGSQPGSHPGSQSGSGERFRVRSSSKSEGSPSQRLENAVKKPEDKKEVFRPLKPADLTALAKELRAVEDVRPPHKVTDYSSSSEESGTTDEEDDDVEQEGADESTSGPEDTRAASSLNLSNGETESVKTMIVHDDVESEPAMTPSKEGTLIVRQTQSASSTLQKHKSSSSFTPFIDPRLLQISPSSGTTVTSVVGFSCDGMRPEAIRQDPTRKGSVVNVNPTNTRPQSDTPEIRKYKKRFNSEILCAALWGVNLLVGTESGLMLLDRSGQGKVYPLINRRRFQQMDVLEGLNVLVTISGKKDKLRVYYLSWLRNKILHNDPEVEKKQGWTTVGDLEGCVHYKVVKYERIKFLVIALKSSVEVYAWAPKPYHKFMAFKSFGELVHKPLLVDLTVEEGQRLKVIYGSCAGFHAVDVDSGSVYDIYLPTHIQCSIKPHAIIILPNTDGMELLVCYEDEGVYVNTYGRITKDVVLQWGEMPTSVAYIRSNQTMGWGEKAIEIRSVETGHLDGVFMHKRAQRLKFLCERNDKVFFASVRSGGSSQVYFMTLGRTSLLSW
Misshapen-like kinase 1 (Homo sapiens), sequence (Q8N4C8 whole entry, looked up): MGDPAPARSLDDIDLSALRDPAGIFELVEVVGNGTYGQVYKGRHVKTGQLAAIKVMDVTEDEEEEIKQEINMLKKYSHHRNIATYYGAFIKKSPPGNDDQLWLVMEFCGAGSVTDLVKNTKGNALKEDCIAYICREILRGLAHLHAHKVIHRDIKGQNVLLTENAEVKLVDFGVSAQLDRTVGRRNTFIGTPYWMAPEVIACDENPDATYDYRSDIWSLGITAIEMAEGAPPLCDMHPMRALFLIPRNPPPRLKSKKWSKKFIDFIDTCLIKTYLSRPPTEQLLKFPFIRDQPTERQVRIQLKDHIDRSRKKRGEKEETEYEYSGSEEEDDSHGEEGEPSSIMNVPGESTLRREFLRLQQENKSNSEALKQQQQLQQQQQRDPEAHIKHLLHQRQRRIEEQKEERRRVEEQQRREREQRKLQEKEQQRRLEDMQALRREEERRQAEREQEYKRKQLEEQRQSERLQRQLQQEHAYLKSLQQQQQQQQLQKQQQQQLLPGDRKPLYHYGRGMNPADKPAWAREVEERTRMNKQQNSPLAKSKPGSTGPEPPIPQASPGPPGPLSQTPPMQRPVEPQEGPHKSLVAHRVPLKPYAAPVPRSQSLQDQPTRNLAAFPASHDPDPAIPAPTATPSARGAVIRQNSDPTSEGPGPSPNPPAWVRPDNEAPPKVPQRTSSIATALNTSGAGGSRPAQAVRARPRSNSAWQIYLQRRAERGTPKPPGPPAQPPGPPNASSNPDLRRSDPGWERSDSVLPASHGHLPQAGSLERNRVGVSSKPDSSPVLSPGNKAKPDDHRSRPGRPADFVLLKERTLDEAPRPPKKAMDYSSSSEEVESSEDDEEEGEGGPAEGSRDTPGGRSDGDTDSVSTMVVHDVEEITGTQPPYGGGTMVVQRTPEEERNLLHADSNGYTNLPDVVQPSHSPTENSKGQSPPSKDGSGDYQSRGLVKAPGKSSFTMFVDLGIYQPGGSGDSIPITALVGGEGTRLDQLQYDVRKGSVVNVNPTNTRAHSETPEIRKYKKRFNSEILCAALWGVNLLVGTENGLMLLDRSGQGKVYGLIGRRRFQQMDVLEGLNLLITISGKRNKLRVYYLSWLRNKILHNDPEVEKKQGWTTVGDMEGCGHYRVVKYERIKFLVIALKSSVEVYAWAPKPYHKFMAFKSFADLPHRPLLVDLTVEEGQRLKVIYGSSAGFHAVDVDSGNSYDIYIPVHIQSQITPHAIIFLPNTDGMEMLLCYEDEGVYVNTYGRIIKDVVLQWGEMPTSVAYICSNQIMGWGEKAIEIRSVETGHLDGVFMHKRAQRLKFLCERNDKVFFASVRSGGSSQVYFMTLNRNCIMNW

Row | Structure (SMILES) | inhibition [1] [%] | inhibition [2] [%] | inhibition [3] [%] | inhibition [4] [%] | inhibition [5] [%] | inhibition [6] [%] | inhibition [7] [%] | inhibition [8] [%] | inhibition [9] [%] | inhibition [10] [%]
1 | Cc1ccc(C(=O)NC(C)C)cc1-c1ccc(C(=O)NCC2CC2)cc1 | 1.81 | -2.99 | -1.83 | -3.61 | -1.09 | -3.24 | -3.63 | -4.19 | -4.98 | 2.16
2 | CCc1nccc2c1nc(-c1nonc1N)n2CC | 6.31 | 1.12 | 1.54 | 3.5 | 3.84 | -1.14 | -0.39 | – | – | -1.4
3 | C#Cc1cccc(Nc2ncnc3ccc(OCCCCNCCS(C)(=O)=O)cc23)c1 | 19.6 | 6.88 | 4.96 | 9.17 | 17.6 | 4.35 | 7.8 | 5.45 | 7.49 | -2.14
4 | O=C(Nc1n[nH]c2nc(-c3ccc(O)cc3)c(Br)cc12)C1CC1 | 75.2 | 7.68 | 8.1 | 26.4 | 67.7 | 5.36 | 10.2 | 6.31 | 10.6 | 4.96
5 | c1ccc(-c2n[nH]cc2-c2ccnc(-c3ccc(OCCN4CCOCC4)cc3)c2)nc1 | 77.5 | -0.91 | -0.3 | 20.2 | 69.2 | 1.73 | 2.13 | 2.06 | 0.12 | 5.82
6 | O=C(Nc1n[nH]c2cc(-c3cc(F)ccc3F)ccc12)C1CC1 | 58.7 | 4.62 | 4.19 | 11.6 | 45.7 | 1.85 | 4.03 | 2.46 | 3.81 | -1.29
7 | NCc1ccc(-n2c(-c3nonc3N)nc3cnccc32)cc1 | 20.3 | 8.09 | 8.5 | 11.2 | 16.3 | 9.89 | 19.6 | 10.2 | 13.1 | 0.95
8 | COc1ccc(C2=C(N3CCc4ccccc43)C(=O)NC2=O)cc1 | 12.6 | 5.11 | 4.03 | 7.89 | 11 | 7.03 | 7.64 | 6.94 | 6.17 | -0.57
9 | COc1cc(Nc2ncc(-c3ccccc3)o2)cc(OC)c1OC | 26.4 | -0.87 | 0.69 | 0.26 | 17.3 | -2.33 | 0 | -4.02 | -1.87 | -0.19
10 | CCN(CC)Cc1ccc(Nc2nccc(-c3cnn4ncccc34)n2)cc1 | 20.4 | 3.09 | 13.1 | 5.68 | 17 | 1.35 | 15.9 | 5.43 | 9.79 | -1.89
11 | O=C(NCC1CC1)c1ccc(-c2cccc(C(=O)NC3CC3)c2)cc1 | 2.03 | 3.01 | 1.66 | 2.89 | -1.8 | 4.49 | 5.3 | 4.78 | 3.31 | -2.14
12 | NS(=O)(=O)c1ccc(N/N=C2\C(=O)Nc3ccc(-c4cnco4)cc32)cc1 | 77.6 | 2.18 | 5.31 | 51.6 | 75.8 | 43.8 | 76.8 | 33.4 | 73.2 | 0.61
13 | COc1cccc(/C=N/Nc2ncnc3c2cnn3-c2cccc(OC)c2)c1 | 10.8 | 3.68 | 2.66 | 5.65 | 10.9 | 2.42 | 3.52 | 3.29 | 3.95 | -3.41
14 | FC(F)(F)c1cccc(Nc2nccc(-c3cnn4nc(-c5ccccc5)ccc34)n2)c1 | 3.3 | 2.8 | 3.14 | 3.38 | 3.06 | 1.12 | 3.6 | 3.94 | 3.81 | 0.42
15 | COc1cccc(-n2cnc3c(N/N=C/c4ccncc4)ncnc32)c1 | 16.9 | -0.13 | -0.71 | 2.27 | 16.9 | 3.6 | 7.14 | 4.46 | 7.42 | 0.98
16 | O=C1Nc2ccc(I)cc2C1=Cc1cc(Br)c(O)c(Br)c1 | 83.7 | 3.38 | 3.62 | 18.9 | 73.2 | 3.39 | 17.2 | 3.5 | 19.5 | 0.13
17 | CCc1cccc(CC)c1/C=C/c1cncc(C(=O)NC)c1 | 7.49 | 2.63 | 2.68 | 3.66 | 6.06 | 5.37 | 5.19 | 5.6 | 3.95 | -0.96
18 | Fc1ccc(-c2ncn(C3CCNCC3)c2-c2ccnc(Oc3ccc(F)c(F)c3)n2)cc1 | 10.9 | 3.03 | 3.8 | 8.56 | 12 | 7.1 | 7.9 | 10.2 | 9.55 | 1.93
19 | C[C@@H](Oc1cc(-n2cnc3ccc(OC4CCN(C)CC4)cc32)sc1C(N)=O)c1ccccc1Cl | 7.81 | 1.83 | 2.54 | 6.26 | 5.92 | 4.68 | 19.5 | 6.85 | 13.4 | -3.27
20 | O=C1Nc2ccccc2/C1=C/Nc1ccc(-n2cncn2)cc1 | 65.8 | 6.13 | 6.15 | 15.3 | 56.5 | 14.9 | 54.4 | 9.7 | 35.7 | -0.63
21 | CCS(=O)(=O)c1ccc(OC)c(Nc2ncc(-c3cccc(-c4ccccc4F)c3)o2)c1 | 7.49 | -1.1 | -0.23 | 1.27 | 6.72 | -0.24 | 0.6 | 0.7 | -0.3 | 0.48
22 | COc1cc(C)c(N(C)C(=O)CN(C)C)cc1Nc1nc(Nc2cccc(F)c2C(N)=O)c2cc[nH]c2n1 | 4.77 | 2.7 | 4.56 | 2.85 | 1.74 | 4.57 | 4.81 | 5.2 | 4.32 | -0.43
23 | Clc1ccc(CNc2nccc(-c3cnn4ncccc34)n2)cc1 | 16.3 | 0.08 | 2.12 | 1.36 | 10.7 | 3.22 | 5.84 | 2.53 | 3.57 | -0.31
24 | COc1ccc(-c2ccc3c(NC(=O)C4CC4)n[nH]c3n2)cc1 | 33 | 2.82 | 2.1 | 5.24 | 21.8 | 2.12 | 4.96 | 2.09 | 5.21 | -1.38
25 | COc1cc(Nc2ncc3c(C)nc(-c4cccc(C(F)(F)F)c4)n3n2)cc(OC)c1OC | 34 | 4.45 | 10.7 | 10.5 | 29.2 | 7.12 | 17.8 | 6.69 | 13.2 | 0.97
26 | NC(=O)Cc1ccccc1Oc1nccc(-c2c(-c3ccc(F)cc3)ncn2C2CCNCC2)n1 | 6.68 | 2.01 | 2.53 | 4.37 | 6.95 | 1.4 | 3.79 | 2.69 | 4.24 | -0.95
27 | CS(=O)(=O)CCNCc1cc(-c2cc3c(Nc4ccc(OCc5cccc(F)c5)c(Cl)c4)ncnc3s2)cs1 | 10.3 | 4.54 | 5.74 | 6.33 | 8.36 | 4.99 | 6.28 | 6.59 | 6.16 | -2.65
28 | Fc1ccc(-c2nc3n(c2-c2ccncc2)CCS3)cc1 | 18.3 | 5.23 | 5.11 | 6.96 | 14 | 3.57 | 4.41 | 3.46 | 3.73 | -1.69
29 | CN(C)CCOc1ccc(-c2cc(-c3ccc4c(c3)CCC4=NO)c(-c3ccncc3)o2)cc1 | 17.3 | 1.44 | 2.23 | 0.59 | 12.5 | -0.36 | 0.8 | -1.52 | 1.19 | 0.59
30 | Fc1ccc(-c2ncn(C3CCNCC3)c2-c2ccnc(Oc3ccc(Oc4ccccc4)cc3)n2)cc1 | 7.43 | 4.35 | 7.53 | 5.29 | 9.38 | 2.43 | 4.68 | 4.83 | 5.3 | -1.41
